Our source for the outcome and AC50 values is PubChem BioAssay (EPA / NIEHS).

What is called AC50 is the concentration at which the activity in the assay is half-maximal.

Read-out in assay [1]: Interleukin-1 alpha (IL1a), IL1A (gene 3552)
Kind of assay: BSK_KF3CT_IL1a: BioMAP Diversity Plus: KF3CT Assay for Interleukin-1 alpha (IL1a) Biomarker Activity (AID 2283070). The settings on record: primary human keratinocytes with fibroblasts; actives raise or lower the signal. The procedure, abridged: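 Chemicals were dosed onto co-cultured human keratinocytes and foreskin fibroblasts, IL-1a was quantified by ELISA at 24 h, and activity was fitted in both directions relative to DMSO controls.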

Read-out in assay [2]: TIMP metallopeptidase inhibitor 2 (TIMP2), TIMP2 (gene 7077)
As to the kind of experiment: BSK_KF3CT_TIMP2: BioMAP Diversity Plus: KF3CT Assay for TIMP metallopeptidase inhibitor 2 (TIMP2) Biomarker Activity (AID 2283071). The settings on record: primary human keratinocytes with fibroblasts; actives raise or lower the signal. The procedure, abridged: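 Cells: human keratinocytes co-cultured with foreskin fibroblasts. Treat with chemical, 24 h. Measure TIMP-2 by ELISA; fit curves bidirectionally vs DMSO baseline.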

Read-out in assay [3]: Transforming growth factor beta 1 (TGFb1), TGFB1 (gene 7040)
Kind of assay: BSK_KF3CT_TGFb1: BioMAP Diversity Plus: KF3CT Assay for Transforming growth factor beta 1 (TGFb1) Biomarker Activity (AID 2283072). Conditions: primary human keratinocytes with fibroblasts; actives raise or lower the signal. The procedure, abridged: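 Primary human skin cells (keratinocytes, foreskin fibroblasts) were co-cultured, exposed to test chemical and sampled at 24 h. TGF-b1 levels were measured by ELISA and fitted bidirectionally relative to DMSO.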

Read-out in assay [4]: C-C motif chemokine 2 (Homo sapiens) (UniProt P13500)
As to the kind of experiment: BSK_KF3CT_MCP1: BioMAP Diversity Plus: KF3CT Assay for Monocyte Chemoattractant Protein 1 (MCP1/CCL2) Biomarker Activity (AID 2283073). The settings on record: primary human keratinocytes with fibroblasts; actives raise or lower the signal. The procedure, abridged: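 ELISA readout of MCP-1 after 24 h chemical dosing of a human skin primary co-culture of keratinocytes and foreskin fibroblasts. Activity was fitted in both directions against DMSO.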

Read-out in assay [5]: Matrix Metallopeptidase 9 (MMP9), MMP9 (gene 4318)
Kind of assay: BSK_KF3CT_MMP9: BioMAP Diversity Plus: KF3CT Assay for Matrix Metallopeptidase 9 (MMP9) Biomarker Activity (AID 2283074). Conditions: primary human keratinocytes with fibroblasts; actives raise or lower the signal. The procedure, abridged:
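Human keratinocyte/foreskin fibroblast co-culture; compound added; 24 h; MMP-9 by ELISA; bidirectional fit vs DMSO baseline.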

Read-out in assay [6]: CD40, CD40 (gene 958)
Kind of assay: BSK_LPS_CD40: BioMAP Diversity Plus: LPS Assay for CD40 Biomarker Activity (AID 2283076). The settings on record: primary human HUVEC with PBMC; actives raise or lower the signal. The procedure, abridged:
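Cells were dosed, incubated 24 h, then assayed for CD40 by ELISA. Gain or loss of signal was analysed relative to DMSO controls. The culture paired human umbilical vein endothelium with peripheral blood mononuclear cells.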

Read-out in assay [7]: E-selectin (Homo sapiens) (UniProt P16581)
Kind of assay: BSK_LPS_Eselectin: BioMAP Diversity Plus: LPS Assay for Eselectin Biomarker Activity (AID 2283077). Conditions: primary human HUVEC with PBMC; actives raise or lower the signal. The procedure, abridged: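 Primary human vascular co-culture (endothelium plus PBMC) was dosed with chemical, then E-selectin quantified by ELISA at 24 h. Endpoint values derive from bidirectional curve fitting relative to DMSO.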

Read-out in assay [8]: Interleukin-8 (IL8), CXCL8 (gene 3576)
As to the kind of experiment: BSK_LPS_IL8: BioMAP Diversity Plus: LPS Assay for Interleukin-8 (IL8) Biomarker Activity (AID 2283078). Conditions: primary human HUVEC with PBMC; actives raise or lower the signal. The procedure, abridged:
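Readout is IL-8 by ELISA, taken 24 h after compounds were added to LPS-stimulated endothelial/PBMC co-cultures. Both increases and decreases relative to DMSO control were scored through bidirectional fitting.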

Assay [9] in a line: BSK_LPS_SRB: Viability Assessment in the BioMAP Diversity Plus: LPS Assay (AID 2283079).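 Note: total protein by sulforhodamine B absorbance as a cytotoxicity measure; measured one day after compound addition; fitted in both directions against DMSO so loss or gain of signal counts.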 Conditions: primary human HUVEC with PBMC. The procedure, abridged:
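Readout is SRB absorbance at 560 nm (0.1% stain, TCA-fixed parallel cultures) as a total-protein cytotoxicity measure. Cells: primary human umbilical vein endothelium plus peripheral blood mononuclear cells, 24 h after chemical exposure; DMSO served as baseline.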

Read-out in assay [10]: Interleukin-1 alpha (IL1a), IL1A (gene 3552)
As to the kind of experiment: BSK_LPS_IL1a: BioMAP Diversity Plus: LPS Assay for Interleukin-1 alpha (IL1a) Biomarker Activity (AID 2283080). Conditions: primary human HUVEC with PBMC; actives raise or lower the signal. The procedure, abridged: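 ELISA read-out of IL-1 alpha from a human primary vascular co-culture (endothelium plus PBMC) under LPS, sampled 24 hours post-dosing. Activity was fitted in both directions relative to DMSO controls.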

Read-out in assay [11]: Monocyte Chemoattractant Protein-1 (MCP1), CCL2 (gene 6347)
As to the kind of experiment: BSK_LPS_MCP1: BioMAP Diversity Plus: LPS Assay for Monocyte Chemoattractant Protein-1 (MCP1) Biomarker Activity (AID 2283081). The settings on record: primary human HUVEC with PBMC; actives raise or lower the signal. The procedure, abridged: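 Human endothelial–PBMC co-cultures were dosed with chemical, then LPS-driven MCP-1 levels were quantified by ELISA at 24 h. Activity in either direction was fitted versus DMSO negative control.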

A short description of assay [12]: BSK_LPS_PGE2: BioMAP Diversity Plus: LPS Assay for Prostaglandin E2 (PGE2) Biomarker Activity (AID 2283082).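 For AC50: secreted prostaglandin E2 measured by ELISA in LPS-stimulated co-culture.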 Conditions: primary human HUVEC with PBMC; actives raise or lower the signal. The procedure, abridged: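 LPS-activated HUVEC/PBMC co-culture; cmpd dosed, 24 h; PGE2 by ELISA; bidirectional fit vs DMSO; SRB (0.1%, TCA-fixed, 560 nm) in parallel plates for overt cytotox.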

Read-out in assay [13]: Macrophage colony-stimulating factor (MCSF), CSF1 (gene 1435)
Kind of assay: BSK_LPS_MCSF: BioMAP Diversity Plus: LPS Assay for Macrophage colony-stimulating factor (MCSF) Biomarker Activity (AID 2283083). Conditions: primary human HUVEC with PBMC; actives raise or lower the signal. The procedure, abridged:
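ELISA readout of M-CSF after 24 h compound exposure in a human endothelial/PBMC co-culture. Activity, in either direction, is fitted relative to DMSO vehicle.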

Read-out in assay [14]: Tissue Factor, F3 (gene 2152)
As to the kind of experiment: BSK_LPS_TissueFactor: BioMAP Diversity Plus: LPS Assay for Tissue Factor Biomarker Activity (AID 2283084). Conditions: primary human HUVEC with PBMC; actives raise or lower the signal. The procedure, abridged: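 ELISA signal for cell-surface Tissue Factor (CD142) was read 24 h after compound dosing of an LPS-stimulated human endothelial–PBMC primary co-culture. Gain or loss of signal was scored relative to DMSO.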

Read-out in assay [15]: Tumor necrosis factor (Homo sapiens) (UniProt P01375)
Kind of assay: BSK_LPS_TNFa: BioMAP Diversity Plus: LPS Assay for Tumour Necrosis Factor alpha (TNFa) Biomarker Activity (AID 2283085). Conditions: primary human HUVEC with PBMC; actives raise or lower the signal. The procedure, abridged:
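Read-out is ELISA of TNFa in primary human endothelial cell–PBMC co-cultures at 24 h after compound. Activity in either direction was fitted against DMSO.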

Read-out in assay [16]: Vascular cell adhesion molecule 1 (VCAM1), VCAM1 (gene 7412)
Kind of assay: BSK_LPS_VCAM1: BioMAP Diversity Plus: LPS Assay for Vascular cell adhesion molecule 1 (VCAM1) Biomarker Activity (AID 2283086). Conditions: primary human HUVEC with PBMC; actives raise or lower the signal. The procedure, abridged:
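HUVEC + PBMC co-culture, LPS system; compound 24 h; VCAM-1 by ELISA; bidirectional fit vs DMSO control; parallel SRB (0.1%, TCA-fixed, 560 nm) for cytotoxicity.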

Read-out in the next assay: CD38, CD38 (gene 952)
Kind of assay: BSK_SAg_CD38: BioMAP Diversity Plus: SAg Assay for CD38 Biomarker Activity (AID 2283087). The settings on record: primary human HUVEC with PBMC; actives raise or lower the signal. The procedure, abridged:
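Human HUVEC plus PBMC co-culture stimulated with superantigen; CD38 measured by ELISA 24 h after chemical dosing. Fluorescence read-out, bidirectional fit against DMSO; cytotoxicity tracked in parallel by SRB and Alamar Blue.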

Read-out in assay [17]: CD40, CD40 (gene 958)
As to the kind of experiment: BSK_SAg_CD40: BioMAP Diversity Plus: SAg Assay for CD40 Biomarker Activity (AID 2283088). The settings on record: primary human HUVEC with PBMC; actives raise or lower the signal. The procedure, abridged:
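Compounds were dosed onto a human primary endothelial–PBMC co-culture, and after 24 h CD40 was quantified by ELISA using a fluorescence signal. Activity in either direction was fitted relative to DMSO.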

Read-out in a further assay: CD69, CD69 (gene 969)
As to the kind of experiment: BSK_SAg_CD69: BioMAP Diversity Plus: SAg Assay for CD69 Biomarker Activity (AID 2283089). Conditions: primary human HUVEC with PBMC; actives raise or lower the signal. The procedure, abridged: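 Endothelial/PBMC co-culture; chemical added; 24 h incubation; CD69 ELISA with fluorescence detection; bidirectional fit vs DMSO.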

More than one record can exist for a structure, and the calls need not agree. Calls of active or inactive are those of the source. Rule for the calls: active = hit-call score of the fitted dose curve at least 0.9, where 1 is the maximum; inactive = score below 0.9.

Tumor necrosis factor (Homo sapiens), sequence (P01375 whole entry, looked up): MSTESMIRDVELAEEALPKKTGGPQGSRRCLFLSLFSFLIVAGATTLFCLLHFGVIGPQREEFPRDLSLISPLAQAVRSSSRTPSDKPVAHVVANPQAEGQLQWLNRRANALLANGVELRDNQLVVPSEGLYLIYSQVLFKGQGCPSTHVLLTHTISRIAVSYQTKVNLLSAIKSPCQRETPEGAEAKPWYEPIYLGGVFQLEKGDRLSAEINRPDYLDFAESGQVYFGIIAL
E-selectin (Homo sapiens), sequence (P16581 whole entry, looked up): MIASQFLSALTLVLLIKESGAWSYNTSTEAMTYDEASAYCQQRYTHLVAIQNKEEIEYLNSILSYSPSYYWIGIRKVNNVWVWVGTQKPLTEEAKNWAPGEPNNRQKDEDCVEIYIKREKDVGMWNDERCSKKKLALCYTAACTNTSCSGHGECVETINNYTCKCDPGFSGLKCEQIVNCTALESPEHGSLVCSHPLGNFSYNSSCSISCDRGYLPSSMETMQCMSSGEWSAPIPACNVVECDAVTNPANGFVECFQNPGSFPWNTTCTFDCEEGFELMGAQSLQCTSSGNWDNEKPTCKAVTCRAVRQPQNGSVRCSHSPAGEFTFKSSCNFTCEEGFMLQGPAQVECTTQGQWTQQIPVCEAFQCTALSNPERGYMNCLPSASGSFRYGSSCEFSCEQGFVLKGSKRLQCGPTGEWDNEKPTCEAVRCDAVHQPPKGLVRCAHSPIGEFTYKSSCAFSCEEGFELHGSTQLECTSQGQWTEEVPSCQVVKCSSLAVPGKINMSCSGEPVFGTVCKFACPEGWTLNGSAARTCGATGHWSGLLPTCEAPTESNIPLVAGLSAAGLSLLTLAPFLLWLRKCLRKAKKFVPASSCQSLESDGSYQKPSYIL

Regarding `CCN(CC)c1ccc(C=O)c(O)c1`, the outcome in assay [1] is “inactive”; in assay [2] it was “inactive”; in assay [3], “inactive”; in [4], “inactive”; in assay [5], “inactive”; with CD40, CD40 (gene 958) [6], “inactive”. Also, the result in assay [7], in assay [8], in [9], in assay [10], in assay [11] and in assay [12] was inactive. The outcome in assay [13] is “inactive”; in [14], “inactive”; in [15], “inactive”; in [16], “inactive”; in the assay with CD38, CD38 (gene 952), “inactive”; with CD40, CD40 (gene 958) [17], “inactive”. The outcome in the assay with CD69, CD69 (gene 969) was inactive.
Consider `C=CC(=O)OCC(F)(F)C(F)(F)C(F)(F)C(F)(F)C(F)(F)C(F)(F)C(F)(F)C(F)F`, for which the outcome in assay [1] was “inactive”; in [2] it was “inactive”; in assay [4] it was “inactive”; in assay [5] it was “inactive”; with CD40, CD40 (gene 958) [6] it was “inactive”; in assay [7] it was “inactive”. For the same molecule, the result in assay [8], in assay [9], in assay [10], in assay [11], in [12] and in [13] was inactive. The outcome is “inactive” in [14]; “inactive” in assay [15]; “inactive” in assay [16]; “inactive” with CD38, CD38 (gene 952); “inactive” with CD40, CD40 (gene 958) [17]; “inactive” with CD69, CD69 (gene 969). For the same molecule, the AC50 is 30 µM (active) in assay [4]; 24 µM (active) in the assay with CD40, CD40 (gene 958) [6]; 13.9 µM (active) in [12]; 18.1 µM (active) with CD40, CD40 (gene 958) [17].
